Reference: ChEMBL document CHEMBL3988442, “University of Dundee, Small-Polar-MMV Screening Library” (2021)
In all, about 69,000 compounds went through this assay and about 420 (0.61%) showed an effect of 50% or more. The list comes from a sample in which strong results are over-represented; it also holds similar structures and randomly drawn compounds.

target: T1, Histidine--tRNA ligase (Leishmania infantum) (UniProt A4I591); assay: Leishmania infantum Histidine tRNA synthetase (LdHisRS); format: functional; parameters: scale not given: in the data most compounds retested in dose-response had high values; settings: 30 µM
T1 sequence (whole entry): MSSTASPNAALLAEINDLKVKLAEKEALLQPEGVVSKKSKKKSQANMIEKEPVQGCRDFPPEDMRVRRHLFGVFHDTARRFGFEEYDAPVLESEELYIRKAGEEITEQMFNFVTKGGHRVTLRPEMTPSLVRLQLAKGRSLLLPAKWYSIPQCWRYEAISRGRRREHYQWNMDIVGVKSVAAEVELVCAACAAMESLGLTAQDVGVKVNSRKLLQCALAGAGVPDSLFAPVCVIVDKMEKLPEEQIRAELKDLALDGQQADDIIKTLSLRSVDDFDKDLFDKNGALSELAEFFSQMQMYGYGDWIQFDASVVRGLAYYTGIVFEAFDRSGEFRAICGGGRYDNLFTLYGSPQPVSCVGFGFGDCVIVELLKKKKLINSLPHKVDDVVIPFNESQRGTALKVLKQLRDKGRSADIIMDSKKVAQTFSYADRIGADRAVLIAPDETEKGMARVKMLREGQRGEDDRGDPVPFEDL

Structure (SMILES)	Percent Effect
N#Cc1ccsc1N1CCC(Sc2ccncc2)C1=O (stereo unspecified)	53.1%
COc1ccc(C(C)C)cc1C1CC(=O)NCc2nc(N(C)C)sc21 (stereo unspecified)	31.2%
CC(=O)N1CCO[C@@H]2CN(S(=O)(=O)c3ccc(F)cc3)CC[C@@H]2C1	17%
COc1ccc(CN2C[C@@H]3CC[C@H](C2)N(S(C)(=O)=O)C3)cc1	10%
Cc1oc(C)c(C(=O)N2CCN(Cc3cscn3)CC2)c1C	13.3%
CC(C)[C@H](NS(C)(=O)=O)C(=O)NCc1cc(-c2ccco2)nn1C	8.57%
CN(Cc1cncnc1)[C@@H]1CN(C(=O)c2ccco2)[C@@H]2CCCO[C@H]12	17.3%
CN1C(=O)[C@H]2CC[C@@H]1CN(C(=O)Nc1cccc3ccccc13)C2	68.6%
COc1cc(CC(=O)Nc2cccc(C(=O)N(C)C)n2)ccc1C	54%
Cc1oncc1C(=O)N[C@@H]1CN(c2ncccn2)C[C@@H]2CCCO[C@@H]21	20%
CC(C)c1ncc2c(n1)CN(Cc1nnc(Cc3ccccc3)o1)CC2	33%
CC(C)(C)c1nc2cc(NC(=O)Cn3ccc(=O)[nH]c3=O)ccc2o1	14%
CN(C)c1cccc(C(=O)N2C[C@H]3CC[C@@H]2CN(C(=O)C2CCC2)C3)c1	18.4%
Cn1ncc2c1NC(=O)CC2c1c(Cl)cccc1Cl (stereo unspecified)	25%
Cn1ccnc1CN1CCN(Cc2ccccc2)[C@@H]2CS(=O)(=O)C[C@@H]21	5.59%
Cc1ccc(-c2nc(CN3CCc4nn(C)c(=O)cc4C3)co2)cc1	107%
Cc1c(-c2c(-c3ccccc3)ncn2[C@H](CO)C(=O)O)cnn1C	7.85%
COc1ccc(C)cc1CN1CCn2cccc2C1C (stereo unspecified)	42%
CNc1nc2c(s1)C(c1cccc(F)c1F)CC(=O)N2 (stereo unspecified)	45.7%

Structure (SMILES)	Percent Effect
Cc1nc([C@@H]2C[C@@H]3CCN(C(=O)c4ccnnc4)C[C@H]3O2)sc1C	18.4%
CCCC(=O)Nc1ccc2c(c1)C1(CCOCC1)CN2CCOC	35.1%
CCCC(=O)N(CCN1CCOCC1)c1nc2c(OC)ccc(C)c2s1	-3.48%
COCCn1cc(NC(=O)C(C)CCc2ccccc2F)ccc1=O (stereo unspecified)	102%
Cn1cc(N2C(=O)CC[C@@H]3[C@H]2CCN3Cc2nccs2)cn1	9.72%
Cn1cc(NS(=O)(=O)c2ccc(OC(F)(F)F)cc2)ccc1=O	82%
CC(C)n1nc2c(cc1=O)CN(c1ncnc3ccccc13)CC2	18.9%
NC(=O)c1ccc(N2CCCCC2)c(NC(=O)c2ccc(F)cc2Cl)c1	65.6%
c1ccc(Cc2noc(CN3CCc4cncnc4C3)n2)cc1	43%
O=S(=O)(c1cccnc1)N1C[C@@H]2CC[C@H](C1)N(Cc1ccccn1)C2	7.53%
CCN1CCN(Cc2coc(-c3cccc(F)c3)n2)CC1	21.9%
CNC(=O)[C@@]12CCO[C@@H]1CCN(S(=O)(=O)c1ccccc1)C2	15%
Cc1nnc([C@@]23CCO[C@@H]2CCN(Cc2nccs2)C3)o1	7.92%
O=C(NCc1cccc(F)c1)Nc1ccn(CCN2CCOCC2)n1	11.2%
COc1ccc(NC(=O)CCC(C)C)c(N2CCN(C(C)=O)CC2)n1	11.6%
COc1cccn(CC(=O)N(C)CCC2CCOCC2)c1=O	91.2%
CCc1ncc2c(n1)CN(Cc1nc(-c3ccccn3)no1)CC2	22.7%
Cc1nc[nH]c1CN1CCN(C(=O)CN2CCCC2)[C@H]2CS(=O)(=O)C[C@H]21	15.6%
Cc1nccc([C@@H]2C[C@@H]3CCN(S(C)(=O)=O)C[C@H]3O2)n1	22.6%

Structure (SMILES)	Percent Effect
Cn1cccc1C(=O)N1CC[C@H]2[C@H]1CCN2CC1CCOCC1	24.6%
CC(NC(=O)N1CCC(OCc2ccccc2)CC1)c1nncn1C (stereo unspecified)	20.3%
Cc1cccc(-c2noc(CN3CCc4nn(C)c(=O)cc4C3)n2)c1	87.8%
CC(=O)c1ccc(C(=O)N2C[C@@H]3CC[C@H](C2)N(Cc2ccccc2)C3)s1	30.1%
Cc1cnccc1CNCc1ccc(OC23CCCN(CC2)C3)cc1 (stereo unspecified)	36.5%
c1ccc2c(c1)CCN(c1ncnc3sc4c(c13)CCNC4)C2	15.1%
Cc1c(CN2CCCCC2)c(O)n(CCO)c(=O)c1C#N	55.9%
Cc1ccc(-c2noc(CN3CCc4cncnc4C3)n2)cc1	25.7%
COCc1nc(CN2CCOC(CNc3cccnn3)C2)cs1 (stereo unspecified)	35.1%
Cc1nn(C)c(C)c1CCn1cncc1-c1ccc2c(c1)CC(C)N2C (stereo unspecified)	53.7%
CN(C)C(=O)CCCn1ccc(NC(=O)NCc2cccc(F)c2)n1	2.08%
CNc1cc2c(nn1)CCN(C(=O)c1coc(Br)c1)C2	52.2%
COc1ccccc1CC(=O)N1CC[C@H](O)[C@]2(CCCO2)C1	18.8%
NC(=O)CN1C(=O)CO[C@H]2CN(Cc3ccc(Cl)cc3)C[C@H]21	10.8%
Cc1ccc(-n2c(COCC(=O)O)nc3c(C)cccc32)nc1	25%
O=C(c1cccnc1-c1ccoc1)N1C[C@H]2CC[C@@H]1C2	1.43%
COc1cc2c(nn1)CCN(Cc1noc(-c3ccccc3)n1)C2	24%
CCOc1ccc(C(=O)N2C[C@H]3CC[C@@H]2CN(C)C3)cc1OCC	15.1%
